Rows were chosen to be rich in hits. Some 7.9% of all compounds tested hit in one or more screens of this group.
KB-V1 cytotox = kills drug-selected multidrug resistant KB-V1 cells. KB-V1 MDR cells viability, CellTiter-Glo, 72 h. Potency, µM (series often up to 46.1 µM), most hits filed as cytotoxic. actives 3.4% (n = 400,000). AID 1347076; further: nearly all actives have a fitted effect of over 60% in size
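Potencies derive from concentration-effect curves fitted to normalized luminescence (CellTiter-Glo) of KB-V1 cells treated for 72 h at 37 degrees C in phenol-red-free DMEM containing 10% FBS.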
MCF10A rerep = DNA re-replication induction in MCF 10a cells; MCF 10A DNA re-replication, Hoechst nuclear intensity, 48 h; Potency, µM (doses to about 46.1 µM), hits mostly activators; actives 2.9% (n = 350,000); further: nearly all actives have a fitted effect of over 50% in size
SW480 rereplic = induces DNA re-replication in SW480 colon adenocarcinoma cells; AID 624297; SW480 DNA re-replication, Hoechst DNA content imaging, 48 h; Potency, µM (series often up to 46.1 µM), actives largely listed as activators; actives 1.8% (n = 340,000); further: nearly all actives have a fitted effect of over 55% in size
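Treated cells incubate 48 hr (37 C, 5% CO2), are stained 40 min with Hoechst, and nuclear fluorescence is enumerated; a rise in nuclei with high DNA signal marks re-replication.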
HT1080 IDH1KD tx = HT-1080 IDH1 knockdown cell toxicity (counter line); AID 686971; actives 2% (n = 360,000); Potency, µM (highest dose often 46.1 µM), actives largely listed as cytotoxic; HT-1080 IDH1 knockdown viability, ATP luminescence, 48 h
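After a 2 h attachment period, IDH1KD HT-1080 cells took pin-transferred compound for 48 h at 37 °C; ATP-based luminescence after 10 min room-temperature reagent incubation reported viability.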
HT1080-NT tox = kills 2HG-producing HT-1080-NT fibrosarcoma cells. HT-1080-NT fibrosarcoma viability, CellTiter-Glo ATP luminescence, 48 h. AID 686970. actives 1.6% (n = 360,000). Potency, µM (titrated, usually from 46.1 µM), usual class: cytotoxic;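 further: NT is the 2HG producing partner of a matched IDH1 knockdown line; nearly all actives have a fitted effect of over 55% in size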
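HT-1080-NT fibrosarcoma cells (2HG-overproducing), 750 cells/well in RPMI with 5% FBS, dosed after 2 h and incubated 48 h at 37C. CellTiter-Glo luminescence normalized to DMSO and no-cell wells; concentration-response curves fitted and classed.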
KB-3-1 tox = kills parental KB-3-1 adenocarcinoma cells. KB-3-1 viability, CellTiter-Glo ATP luminescence, 72 h. Potency, µM (doses to about 46.1 µM), actives largely listed as cytotoxic. actives 1.4% (n = 400,000). AID 1347075; further: nearly all actives have a fitted effect of over 60% in size
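Cytotoxicity measured as CellTiter-Glo luminescence after 72 h at 37 C. Compound titrations were pinned onto drug-naive KB-3-1 parental adenocarcinoma cells grown in DMEM with 10% FBS, and normalized data fitted to concentration-response curves.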
Numbers stand for hits; . = inactive; ? = inconclusive; / = no result given; [ ] = remark or other dose. The call rests on the fitted dose curve; in most records, active means well fitted curve in the direction sought with a large enough effect; inconclusive means small, poorly fitted or top-dose-only effect, or another doubt; inactive means no such curve, though single readings can be large; an effect the other way counts as inactive or inconclusive.

SMILES	KB-V1 cytotox	MCF10A rerep	SW480 rereplic	HT1080 IDH1KD tx	HT1080-NT tox	KB-3-1 tox
Cc1ccc(C23CC4CC(CC(CN)(C4)C2)C3)cc1	?	?	?	?	18µM	?
CC(C(=O)O)N1C(=O)C2C3c4ccccc4C(c4ccccc43)[C@@H]2C1=O (stereo partly specified)	.	.	.	.	.	.
Cc1ccc(NC(=O)CSc2ccccc2NC(=O)c2ccccc2Cl)cc1Cl	3.66µM	.	.	.	.	?
O=C(CCl)N(CCc1ccccc1)CCc1ccccc1	?	23.1µM	4.11µM	?	?	?
CCn1c(SCc2ccccc2Cl)nc(=O)c2c(C(=O)OC)cc(C3CC3)nc21	.	/	/	/	/	.
O=S1(=O)CC(N2CCN(CCO)CC2)CN1Cc1cn(Cc2ccccc2C(F)(F)F)nn1 (stereo unspecified)	.	/	/	.	.	.
CCN1CCN(Cc2ccc(NC(=O)c3cc(NC(=O)c4cc(-c5ccc(OC)cc5)n[nH]4)cc(OC)c3)cc2C(F)(F)F)CC1	16µM	.	.	?	?	.
CCc1cc2c(NCC(=O)O)ncnc2s1	.	.	.	.	.	.
CCCn1c(SCC(=O)N2CCc3ccccc3C2)nc2c1c(=O)n(C)c(=O)n2C	3.66µM	.	.	.	.	.
Cc1ccc(Nc2c3c(nc4ccccc24)CCC3)cc1F	.	/	/	/	/	21µM
CN(C(=S)NC(=O)c1ccccc1Br)C1CCCCC1	?	.	5.8µM	2.24µM	1.58µM	.
O=C(CN1CCN(C(=O)C2CC2)CC1)Nc1cc(C(F)(F)F)cc(C(F)(F)F)c1	21µM	.	.	.	.	.
CC1CC(C)(C)NC(=S)N1CCCC(=O)Nc1ccc(Br)cc1 (stereo unspecified)	23µM	.	.	?	.	.
O=C(CN1CCCC1)N1CCCc2c1c(=O)oc1ccc(OCc3ccccc3)cc21	18.4µM	.	?	?	?	.
CCn1c(SCC(=O)N2CCCCC2C)nc2c1c(=O)n(C)c(=O)n2C (stereo unspecified)	?	.	.	.	.	.
O=C(Nc1cccc(Cl)c1Cl)c1cc2nc(-c3ccc(Cl)cc3)cc(C(F)(F)F)n2n1	.	/	/	/	/	.
CCc1ccc(S(=O)(=O)NCc2csc(C)n2)cc1	.	.	.	.	.	.
COc1cccc(-c2cc(C(=O)Nc3cnn(Cc4ccc(Cl)cc4Cl)c3)no2)c1	.	/	/	/	/	.
Cc1cccc(N2CCN(C(=O)CCCSc3nc4ccccc4[nH]3)CC2)c1C	5.8µM	.	.	?	?	.
CCN(CC)CCNC(=O)c1cn(CC)c2cc(N3CCN(C(=O)c4ccco4)CC3)c(F)cc2c1=O	.	.	.	.	.	.
CC(=O)Nc1ccc2c(c1)Cc1c-2cc(Cl)c(NC(C)=O)c1Cl	.	.	.	.	.	.
O=C1c2cccc3c([N+](=O)[O-])ccc(c23)C(=O)N1c1ccc(Cl)cn1	.	?	4.1µM	1.6µM	4.5µM	.
CCOC(=O)c1cnc2ccc(OCC)cc2c1N1CCN(c2cccc(Cl)c2)CC1	.	/	/	/	/	?
CC1(C)CC(N=c2cc(-c3ccccc3)oc3ccc(Cl)cc23)CC(C)(C)N1	?	?	?	16µM	7.3µM	21µM
COc1ccc(-c2cc(C(F)(F)F)n3nc(C(=O)N4CCN5CCCC5C4)cc3n2)cc1OC (stereo unspecified)	.	12µM	?	.	.	.
SMILES	KB-V1 cytotox	MCF10A rerep	SW480 rereplic	HT1080 IDH1KD tx	HT1080-NT tox	KB-3-1 tox
COc1cc(NC(=O)C2=C(N3CCOCC3)/C(=C\c3ccc(N(C)C)cc3)CCC2)cc(OC)c1OC	2.6µM	18µM	10µM	29µM	?	12µM
COCCNc1oc(/C=C/c2cccs2)nc1S(=O)(=O)c1ccccc1	?	/	/	.	.	.
COCc1c(C(=O)N2CCc3ccccc32)oc2ccccc12	.	?	.	.	.	.
Cc1ccc(NC(=O)CSc2nnnn2C2CCCC2)cc1S(=O)(=O)N1CCOCC1	.	.	.	.	.	.
COc1ccc(C#Cc2c(-c3ccccc3)n(C)c3ccccc23)cc1	.	?	?	?	?	?
COc1ccc(N2CC(NS(=O)(=O)c3cccs3)CC2=O)cc1OC (stereo unspecified)	.	.	.	.	.	.
COC(=O)c1ccccc1NC(=O)COC(=O)c1ccc(C)c(NC(=O)c2ccco2)c1	3.7µM	.	?	.	.	.
CC(C)c1ccc(OCC(=O)Nc2cc(-c3ccccc3)no2)cc1	?	/	/	/	/	.
CC(C)N(Cc1ccccc1)C(=O)COC(=O)c1cnc(Cl)c(Cl)c1	/	.	.	.	.	/
Cc1ccc(N=c2oc3cc(O)ccc3cc2C(N)=O)cc1	.	9.2µM	16µM	?	?	.
